This passage reports binding signal results from publication PMC7862700, “An all-to-all approach to the identification of sequence-specific readers for epigenetic DNA modifications on cytosine”.

Holding throughout (assay): DAPPL (digital affinity profiling via proximity ligation, sequencing); 10 mM Tris-HCl pH 7.5, 50 mM NaCl, 1 mM DTT, 4% glycerol, room temperature, 30 min; GST-TFs on glutathione beads, 16-mer random dsDNA library, 0.1% formaldehyde crosslink after washing; high values mean tight binding
Common to all, as to settings: protein: recombinant; tags: N-terminal GST; dsDNA, one strand shown

In one assay the target is T1, GABPA (Homo sapiens, UniProt Q06546 1-454).
T1 sequence: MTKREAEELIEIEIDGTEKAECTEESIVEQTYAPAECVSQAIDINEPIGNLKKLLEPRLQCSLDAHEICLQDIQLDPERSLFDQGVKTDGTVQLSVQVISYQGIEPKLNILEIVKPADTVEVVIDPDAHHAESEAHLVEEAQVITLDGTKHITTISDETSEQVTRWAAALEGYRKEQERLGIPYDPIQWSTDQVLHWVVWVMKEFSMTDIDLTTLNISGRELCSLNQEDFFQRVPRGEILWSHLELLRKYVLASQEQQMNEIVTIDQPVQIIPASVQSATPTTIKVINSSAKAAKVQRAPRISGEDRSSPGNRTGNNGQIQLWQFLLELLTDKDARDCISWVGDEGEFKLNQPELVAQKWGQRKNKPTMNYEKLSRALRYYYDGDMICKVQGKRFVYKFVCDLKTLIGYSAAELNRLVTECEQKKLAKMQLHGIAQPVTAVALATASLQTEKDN
Put shortly:
(§1)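 Binding signal is defined as a hexamer's read frequency for one factor over its frequency for the tag-only sample. To obtain reads, GST-fused human transcription factors were expressed in yeast, captured on glutathione beads, barcoded with DNA and pooled with that sample. Pools met 200 nmole of a 16-mer random double-stranded DNA library in Tris/NaCl/DTT/glycerol buffer for 30 min at room temperature before washing, 0.1% formaldehyde crosslinking, proximity ligation (BsaI/T4 ligase, 1 h, 37 °C), PCR and Illumina NextSeq500 sequencing.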

In a further assay the target is T2, FEV (Homo sapiens, UniProt Q99581 1-238).
T2 sequence: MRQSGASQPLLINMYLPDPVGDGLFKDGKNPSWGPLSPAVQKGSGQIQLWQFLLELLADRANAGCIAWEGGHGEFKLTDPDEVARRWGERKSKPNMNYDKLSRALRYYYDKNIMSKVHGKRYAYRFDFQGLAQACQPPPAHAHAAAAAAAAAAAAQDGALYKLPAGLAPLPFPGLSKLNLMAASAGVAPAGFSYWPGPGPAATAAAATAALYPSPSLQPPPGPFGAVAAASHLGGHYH
The gist of the method:
as §1

The next assay addresses T3, SPIC (Homo sapiens, UniProt Q8N5J4 1-248).
T3 sequence: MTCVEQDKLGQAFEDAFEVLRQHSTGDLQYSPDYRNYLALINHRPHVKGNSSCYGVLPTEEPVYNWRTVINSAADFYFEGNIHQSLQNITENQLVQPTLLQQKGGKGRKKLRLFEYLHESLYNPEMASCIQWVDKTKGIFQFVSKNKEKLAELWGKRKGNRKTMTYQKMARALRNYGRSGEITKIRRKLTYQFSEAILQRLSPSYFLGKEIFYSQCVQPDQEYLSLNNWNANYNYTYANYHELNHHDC
The gist of the method: as §1

The next assay deals with ELF4 (Homo sapiens, UniProt Q99607 1-663). The gist of the method:
as §1

The next assay has as its target T4, ETV2 (Homo sapiens, UniProt O00321 1-342).
T4 sequence: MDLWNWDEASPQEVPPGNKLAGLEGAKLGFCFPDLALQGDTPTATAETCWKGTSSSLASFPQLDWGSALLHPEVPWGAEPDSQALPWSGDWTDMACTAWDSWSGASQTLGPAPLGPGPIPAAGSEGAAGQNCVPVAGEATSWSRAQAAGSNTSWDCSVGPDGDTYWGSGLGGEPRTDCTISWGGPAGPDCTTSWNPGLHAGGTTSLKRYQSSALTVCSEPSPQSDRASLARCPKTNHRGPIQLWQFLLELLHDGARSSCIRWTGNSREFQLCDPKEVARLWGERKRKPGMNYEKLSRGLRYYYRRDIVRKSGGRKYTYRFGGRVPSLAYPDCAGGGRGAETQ
The gist of the method:
as §1

Another assay deals with CRX (Homo sapiens, UniProt O43186 1-299). Put shortly:
as §1

For the next assay, the target named is T5, ETS2 (Homo sapiens, UniProt P15036 1-469).
T5 sequence: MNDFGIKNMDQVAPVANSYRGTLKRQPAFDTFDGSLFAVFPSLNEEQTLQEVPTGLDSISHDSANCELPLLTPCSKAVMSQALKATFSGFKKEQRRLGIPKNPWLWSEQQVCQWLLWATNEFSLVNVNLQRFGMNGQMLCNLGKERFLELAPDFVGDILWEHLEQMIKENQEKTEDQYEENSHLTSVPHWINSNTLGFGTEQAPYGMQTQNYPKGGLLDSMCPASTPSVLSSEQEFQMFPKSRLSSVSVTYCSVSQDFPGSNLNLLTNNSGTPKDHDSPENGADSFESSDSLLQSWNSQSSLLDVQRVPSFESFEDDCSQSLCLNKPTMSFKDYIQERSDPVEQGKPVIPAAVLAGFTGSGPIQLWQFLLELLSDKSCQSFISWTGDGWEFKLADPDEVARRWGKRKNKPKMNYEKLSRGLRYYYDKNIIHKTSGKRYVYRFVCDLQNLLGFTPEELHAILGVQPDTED
Put shortly: as §1

The target of a further assay is T6, ETV7 (Homo sapiens, UniProt Q9Y603 1-341).
T6 sequence: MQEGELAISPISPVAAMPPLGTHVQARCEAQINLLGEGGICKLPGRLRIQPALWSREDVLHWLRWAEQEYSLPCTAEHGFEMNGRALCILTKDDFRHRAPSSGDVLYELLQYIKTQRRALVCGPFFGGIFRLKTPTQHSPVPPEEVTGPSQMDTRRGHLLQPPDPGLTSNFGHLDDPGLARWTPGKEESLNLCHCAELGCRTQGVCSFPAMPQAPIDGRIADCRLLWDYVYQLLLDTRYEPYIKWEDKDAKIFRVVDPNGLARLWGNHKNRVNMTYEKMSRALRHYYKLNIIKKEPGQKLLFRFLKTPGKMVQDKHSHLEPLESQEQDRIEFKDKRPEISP
Put shortly:
as §1

The next assay deals with T7, ELF5 (Homo sapiens, UniProt Q9UKW6-2 1-255).
T7 sequence: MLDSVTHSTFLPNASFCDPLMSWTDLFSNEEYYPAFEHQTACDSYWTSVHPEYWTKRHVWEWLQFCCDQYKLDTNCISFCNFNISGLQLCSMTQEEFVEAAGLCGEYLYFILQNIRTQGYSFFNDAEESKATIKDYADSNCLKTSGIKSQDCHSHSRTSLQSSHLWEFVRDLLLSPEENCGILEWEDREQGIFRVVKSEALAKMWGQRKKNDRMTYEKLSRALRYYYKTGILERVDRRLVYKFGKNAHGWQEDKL
The gist of the method: as §1

A further assay addresses ELF1 (Homo sapiens, UniProt P32519 1-619). The gist of the method: as §1
A further assay concerns the target SPI1 (Homo sapiens, UniProt P17947 1-270). Put shortly: as §1
In a further assay the target is T8, ELF3 (Homo sapiens, UniProt P78545 1-371).
T8 sequence: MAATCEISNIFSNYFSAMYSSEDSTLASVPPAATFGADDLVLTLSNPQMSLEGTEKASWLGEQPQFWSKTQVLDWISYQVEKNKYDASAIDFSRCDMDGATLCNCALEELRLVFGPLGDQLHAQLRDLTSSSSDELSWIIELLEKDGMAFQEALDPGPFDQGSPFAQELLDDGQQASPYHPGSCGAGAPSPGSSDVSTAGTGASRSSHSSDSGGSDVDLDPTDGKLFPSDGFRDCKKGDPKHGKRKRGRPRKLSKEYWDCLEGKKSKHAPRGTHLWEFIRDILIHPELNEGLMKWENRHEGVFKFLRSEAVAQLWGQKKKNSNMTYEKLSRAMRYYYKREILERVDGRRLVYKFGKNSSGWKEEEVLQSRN
The gist of the method:
as §1

The target of another assay is ETV1 (Homo sapiens, UniProt P50549 1-477). The gist of the method:
as §1

A further assay has as its target T9, ETV3 (Homo sapiens, UniProt P41162-2 1-143).
T9 sequence: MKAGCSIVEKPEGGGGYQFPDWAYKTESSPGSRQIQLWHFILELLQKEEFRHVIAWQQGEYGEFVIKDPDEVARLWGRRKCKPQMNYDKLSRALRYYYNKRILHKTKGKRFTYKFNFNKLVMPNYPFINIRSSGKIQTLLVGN
Put shortly: as §1

The target in a further assay is ETV6 (Homo sapiens, UniProt P41212 1-452). The gist of the method:
as §1

Sequence of ELF4 (Q99607 whole entry): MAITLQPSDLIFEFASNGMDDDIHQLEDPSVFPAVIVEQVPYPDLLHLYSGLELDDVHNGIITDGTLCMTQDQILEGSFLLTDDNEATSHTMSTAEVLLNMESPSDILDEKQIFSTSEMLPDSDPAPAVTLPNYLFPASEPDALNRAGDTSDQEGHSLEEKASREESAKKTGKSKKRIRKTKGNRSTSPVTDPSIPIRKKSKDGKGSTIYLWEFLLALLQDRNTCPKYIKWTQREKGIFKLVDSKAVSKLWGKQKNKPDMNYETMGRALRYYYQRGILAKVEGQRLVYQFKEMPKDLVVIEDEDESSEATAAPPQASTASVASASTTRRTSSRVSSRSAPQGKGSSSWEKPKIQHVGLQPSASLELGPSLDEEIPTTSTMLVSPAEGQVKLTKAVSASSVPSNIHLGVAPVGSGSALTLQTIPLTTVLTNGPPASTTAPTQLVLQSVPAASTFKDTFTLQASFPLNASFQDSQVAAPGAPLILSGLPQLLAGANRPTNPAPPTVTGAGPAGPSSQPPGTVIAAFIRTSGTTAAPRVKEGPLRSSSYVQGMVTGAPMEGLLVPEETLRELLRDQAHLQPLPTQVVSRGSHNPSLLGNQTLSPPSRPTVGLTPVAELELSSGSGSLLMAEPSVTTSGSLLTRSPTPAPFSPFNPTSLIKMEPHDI
Sequence of CRX (O43186 whole entry): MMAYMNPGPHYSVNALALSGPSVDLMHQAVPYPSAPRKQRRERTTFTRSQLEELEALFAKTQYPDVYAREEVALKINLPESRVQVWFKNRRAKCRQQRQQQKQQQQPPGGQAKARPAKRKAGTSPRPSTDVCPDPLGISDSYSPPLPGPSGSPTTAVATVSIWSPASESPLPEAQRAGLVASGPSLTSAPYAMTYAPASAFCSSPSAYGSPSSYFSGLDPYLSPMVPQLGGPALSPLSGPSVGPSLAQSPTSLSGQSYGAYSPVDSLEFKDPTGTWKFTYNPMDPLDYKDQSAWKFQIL
Sequence of ETV6 (P41212 whole entry): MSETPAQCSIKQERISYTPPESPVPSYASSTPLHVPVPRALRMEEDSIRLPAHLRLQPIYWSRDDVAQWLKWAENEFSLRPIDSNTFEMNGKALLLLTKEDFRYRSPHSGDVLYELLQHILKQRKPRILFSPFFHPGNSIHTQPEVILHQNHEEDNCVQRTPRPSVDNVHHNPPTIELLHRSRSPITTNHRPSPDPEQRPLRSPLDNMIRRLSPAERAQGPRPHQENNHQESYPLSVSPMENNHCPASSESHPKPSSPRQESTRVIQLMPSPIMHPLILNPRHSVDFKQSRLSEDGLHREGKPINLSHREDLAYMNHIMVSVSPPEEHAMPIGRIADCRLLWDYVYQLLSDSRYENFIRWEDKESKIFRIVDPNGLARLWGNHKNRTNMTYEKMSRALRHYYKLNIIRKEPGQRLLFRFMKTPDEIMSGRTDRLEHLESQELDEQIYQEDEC
Sequence of ETV1 (P50549 whole entry): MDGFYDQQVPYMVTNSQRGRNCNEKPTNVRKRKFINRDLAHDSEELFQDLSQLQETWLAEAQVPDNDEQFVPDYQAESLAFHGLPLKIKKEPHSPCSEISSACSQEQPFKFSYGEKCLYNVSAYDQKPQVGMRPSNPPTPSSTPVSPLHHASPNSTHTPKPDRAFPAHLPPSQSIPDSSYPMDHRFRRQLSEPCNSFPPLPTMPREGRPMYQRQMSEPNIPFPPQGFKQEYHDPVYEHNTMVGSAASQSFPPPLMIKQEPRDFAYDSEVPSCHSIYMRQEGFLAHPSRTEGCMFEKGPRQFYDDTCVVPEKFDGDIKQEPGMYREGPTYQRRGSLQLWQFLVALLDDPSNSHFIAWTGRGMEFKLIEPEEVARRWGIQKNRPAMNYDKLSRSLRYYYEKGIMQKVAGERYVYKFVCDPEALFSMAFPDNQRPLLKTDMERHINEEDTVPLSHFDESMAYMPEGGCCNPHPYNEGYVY
Sequence of ELF1 (P32519 whole entry): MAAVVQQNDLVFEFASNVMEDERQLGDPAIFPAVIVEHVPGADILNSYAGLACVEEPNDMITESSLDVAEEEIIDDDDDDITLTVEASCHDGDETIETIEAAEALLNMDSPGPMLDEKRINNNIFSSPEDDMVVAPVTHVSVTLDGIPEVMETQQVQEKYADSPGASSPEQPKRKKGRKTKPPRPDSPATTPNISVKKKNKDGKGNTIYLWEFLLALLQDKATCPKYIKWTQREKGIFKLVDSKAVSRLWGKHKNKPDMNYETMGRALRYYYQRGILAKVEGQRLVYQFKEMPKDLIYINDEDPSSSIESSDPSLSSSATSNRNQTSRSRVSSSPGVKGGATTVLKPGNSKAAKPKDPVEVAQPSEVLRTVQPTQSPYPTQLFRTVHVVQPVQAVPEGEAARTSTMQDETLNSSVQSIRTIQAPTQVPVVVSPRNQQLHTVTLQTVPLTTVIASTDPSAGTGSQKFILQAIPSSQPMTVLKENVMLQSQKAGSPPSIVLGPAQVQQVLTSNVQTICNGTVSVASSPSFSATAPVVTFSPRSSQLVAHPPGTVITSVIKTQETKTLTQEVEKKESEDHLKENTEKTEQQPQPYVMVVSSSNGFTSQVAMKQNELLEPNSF

AAAGGC: the binding signal with GABPA is 1.1 fold enrichment (6-mer frequency, TF over GST control); with FEV, 1.01 fold enrichment (6-mer frequency, TF over GST control); with SPIC it was 1 fold enrichment (6-mer frequency, TF over GST control); in the assay with ELF4, 1.04 fold enrichment (6-mer frequency, TF over GST control); in the assay with ETV2 it was 1.04 fold enrichment (6-mer frequency, TF over GST control); with CRX, 1.03 fold enrichment (6-mer frequency, TF over GST control). Also, the binding signal with ETS2 is 1 fold enrichment (6-mer frequency, TF over GST control); with ETV7, 1.03 fold enrichment (6-mer frequency, TF over GST control); in the assay with ELF5, 1 fold enrichment (6-mer frequency, TF over GST control).
Regarding AACGCG, the binding signal in the assay with GABPA is 1.04 fold enrichment (6-mer frequency, TF over GST control); in the assay with ELF1, 1.05 fold enrichment (6-mer frequency, TF over GST control); in the assay with SPI1, 1.05 fold enrichment (6-mer frequency, TF over GST control); with SPIC it was 1.1 fold enrichment (6-mer frequency, TF over GST control); in the assay with ELF4, 1.01 fold enrichment (6-mer frequency, TF over GST control); with ELF3 it was 1.02 fold enrichment (6-mer frequency, TF over GST control). The binding signal is 1.04 fold enrichment (6-mer frequency, TF over GST control) with ETV1; 1.02 fold enrichment (6-mer frequency, TF over GST control) in the assay with ETV7; 1.03 fold enrichment (6-mer frequency, TF over GST control) in the assay with ELF5; 1.1 fold enrichment (6-mer frequency, TF over GST control) in the assay with ETV3; 1.01 fold enrichment (6-mer frequency, TF over GST control) in the assay with ETV6.
